Measured values as given in PubChem BioAssay AID1159580 (chemical genetic matrix, 2015).
Among all 5,500 compounds or so, about 2,000 (36%) were called active. Roughly 18% stayed inconclusive and do not appear here. Rule as the data show it: active = normalized growth mostly below about 0.91 (no sharp cut-off); inconclusive = no clear call, values can overlap the other calls; inactive = mostly above about 0.92. The list shows a part of the results.

Experiment: chemical genetic growth profiling, strain panel (AID 1159580);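 also: tested at 20 µM; growth read once vehicle control cultures reached saturation at 30 °C; 1 = growth at the plate median or of vehicle wells; lower values mean less growth of the strain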
Settings: S. cerevisiae deletion strains, growth OD

Measured: normalized growth

O=C(OC1CCN(CCCl)CC1)C(c1ccccc1)c1ccccc1
inactive: locus YAL040C, strain CLN3, hits give low values 0.993 | locus YCL061C, strain MRC1 (second series), hits give low values 0.988 | locus YDR150W, strain NUM1, hits give low values 0.986 | locus YDR363W, strain ESC2, hits give low values 0.986 | locus YER002W, strain NOP16, hits give low values 1 | locus YGR078C, strain PAC10, hits give low values 0.994 | locus YJR075W, strain HOC1, hits give low values 0.995 | locus YNL128W, strain TEP1, hits give low values 0.997 | locus YNL153C, strain GIM3, hits give low values 0.969 | locus YNL175C, strain NOP13, hits give low values 1.01 | locus YNL197C, strain WHI3, hits give low values 1.03 | locus YNL224C, strain SQS1, hits give low values 0.99 | locus YOR083W, strain WHI5 (second series), hits give low values 0.996 | locus YPL241C, strain CIN2, hits give low values 0.99
